Source: PubChem (National Center for Advancing Translational Sciences (NCATS))
KB-V1 MDR tox = qHTS assay for MDR1-selective chemotherapeutics: Primary screen using the drug-selected MDR subline cells KB-V1. actives 3.4% (n = 400,000). Potency, µM (titrated, usually from 46.1 µM), actives largely listed as cytotoxic. KB-V1 MDR cells viability, CellTiter-Glo, 72 h. AID 1347076, 2019; note: nearly all actives have a fitted effect of over 60% in size
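Compound-treated KB-V1 multidrug-resistant cells, 72 h, 37 degrees C; viability by CellTiter-Glo. Fitted qHTS curves give the values.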
HT1080 IDH1KD tx = qHTS for induction of synthetic lethality in tumor cells producing 2HG: qHTS for the HT-1080-IDH1KD cell line. HT-1080 IDH1 knockdown viability, ATP luminescence, 48 h. Potency, µM (highest dose often 46.1 µM), most hits filed as cytotoxic. actives 2% (n = 360,000)
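IDH1KD HT-1080 cells, 750/well, RPMI + 5% FBS; compound pinned after 2 h settling; 48 h, 37 °C; CellTiter-Glo luminescence; % activity normalised to DMSO and no-cell wells; curves fitted, classed by r2 and efficacy.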
KB-3-1 cytotox = qHTS assay for MDR1-selective chemotherapeutics: Primary screen using the parental adenocarcinoma cell KB-3-1; KB-3-1 viability, CellTiter-Glo ATP luminescence, 72 h; Potency, µM (doses to about 46.1 µM), hits mostly cytotoxic; actives 1.4% (n = 400,000); note: nearly all actives have a fitted effect of over 60% in size
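Viability of parental KB-3-1 cells, measured by CellTiter-Glo luminescence, followed a 72 h incubation at 37 °C with pinned compounds in phenol-red-free DMEM containing 10% FBS.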
HT1080-NT tox = qHTS for induction of synthetic lethality in tumor cells producing 2HG: qHTS for the HT-1080-NT fibrosarcoma cell line | AID 686970, 2013 | Potency, µM (titrated, usually from 46.1 µM), usual class: cytotoxic | actives 1.6% (n = 360,000) | HT-1080-NT fibrosarcoma viability, CellTiter-Glo ATP luminescence, 48 h;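 note: NT is the 2HG producing partner of a matched IDH1 knockdown line; nearly all actives have a fitted effect of over 55% in size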
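Luminescent CellTiter-Glo readout after 48 hours of compound exposure at 37 degrees C defined viability of HT-1080-NT cells. Activity was normalized to DMSO wells and cell-free media wells; concentration-response curves were fitted and assigned curve classes.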
TDP1 cell noCPT = qHTS for Inhibitors of human tyrosyl-DNA phosphodiesterase 1 (TDP1): qHTS in cells in absence of CPT; Potency, µM (series often up to 46.2 µM), usual class: inhibitors; DT40 Tdp1-/- hTDP1 cells, no CPT, ATP luminescence, 48 h; actives 15% (n = 420,000); note: nearly all actives have a fitted effect of over 55% in size
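Chicken DT40 Tdp1-/- cells stably complemented with human TDP1 were seeded at 400 cells/well with DMSO in place of 20 nM camptothecin. After compound pinning, cells grew at least 48 hr at 37 °C; viability read by CellTiter-Glo luminescence.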
DT40 TDP1 CPT = qHTS for Inhibitors of human tyrosyl-DNA phosphodiesterase 1 (TDP1): qHTS in cells in presence of CPT. actives 12% (n = 420,000). chicken DT40 Tdp1-/-;hTDP1 cells + 20 nM CPT, ATP luminescence, 48 h. Potency, µM (top dose mostly 46.2 µM), hits mostly inhibitors; note: nearly all actives have a fitted effect of over 55% in size
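Chicken DT40 Tdp1-/- cells complemented with human TDP1, 400 cells/well, exposed to compounds plus 20 nM camptothecin for at least 48 h at 37 C; viability read as ATP content by CellTiter-Glo luminescence.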
Hits are given with their value; i = inactive; ? = inconclusive; nt = not tested or not shown; [ ] = another dose, or the depositor's remark. A selection: hits, their analogues and other compounds. The true share with any hit is near 19%. Calls come from the whole dose curve; as a rule, active = well fitted curve in the direction sought with a large enough effect; inconclusive = small, poorly fitted or top-dose-only effect, or another doubt; inactive = no such curve, though single readings can be large; an effect the other way counts as inactive or inconclusive.

SMILES	KB-V1 MDR tox	HT1080 IDH1KD tx	KB-3-1 cytotox	HT1080-NT tox	TDP1 cell noCPT	DT40 TDP1 CPT
COc1cc(SC)ccc1C(=O)Nc1nc2ccccc2[nH]1	?	1.5µM	2.9µM	1.6µM	2.1µM	3.7µM
O=C(CSc1cn(CCNC(=O)c2c(F)cccc2F)c2ccccc12)Nc1ccc(F)cc1	i	nt	i	nt	16µM	?
COc1ccccc1Cc1c(C2CCCCC2)nc2ccc(Cl)cn12	i	?	?	?	26µM	23µM
Cn1c(=O)c2c(SCC(=O)NC3CCCC3)nc(CC(C)(C)C)nc2n(C)c1=O	i	i	i	i	i	i
O=c1ccc(-c2ccc(S(=O)(=O)Nc3ccc(F)cc3)o2)n[nH]1	i	i	i	i	i	i
O=C(COc1ccc2ccccc2c1Br)Nc1ccncc1	nt	?	nt	i	7.31µM	10.3µM
COc1ccc(C(=O)Nc2nc3ccccc3[nH]2)cc1	?	?	?	?	23µM	16µM
O=C(CSc1nc2ccccc2nc1N1CCCCC1)N1CCN(c2ccccc2)CC1	21µM	i	?	i	?	21µM
O=C(Nc1ccc(-c2nc3ccccc3[nH]2)cc1)c1ccc2c(c1)OCO2	i	?	i	?	18µM	?
O=c1cnnc(N/N=C/c2ccccn2)[nH]1	i	1.3µM	?	?	3.26µM	4.61µM
Cc1ccccc1OCC(=O)Nc1ccccc1-c1ccccc1	i	i	i	i	6.5µM	i
CC(C)(C)c1ccc(NC(=S)NCc2cccnc2)cc1	i	i	i	i	15µM	?
Cn1c(Cc2ccccc2)nnc1SCC(=O)Nc1ccc(N2CCOCC2)cc1	i	i	i	i	i	i
CN(C)c1ccc(/C=C2/CCCc3c2nc2ccccc2c3C(=O)O)cc1	i	nt	i	nt	i	i
COc1cccc(Oc2ccc(C(F)(F)F)cc2NC(=O)CN2C(=O)NC3(CCCC3)C2=O)c1	i	i	?	?	?	15µM
CC(=O)Nc1cc(-c2ccccc2N(C)C)cn2c(-c3ccc(S(C)(=O)=O)cc3)cnc12	i	i	i	i	18µM	?
CCOc1ccccc1CNn1nnnc1N	i	i	i	i	i	i
Cc1ccc(CNC(=O)c2c(Nc3c(C)cccc3C)sc(C(=O)c3ccccc3)c2N)cc1	?	nt	?	nt	15µM	8.2µM
CCOC(=O)c1c(NC(C)=O)c2c3c(sc2n1Cc1nc(-c2ccc(Cl)cc2)oc1C)CCCC3	nt	nt	nt	nt	i	?
CN(Cc1ccccc1)C(=O)CNC(=O)C12CC3CC(CC(C3)C1)C2	i	i	i	i	i	i
Cc1ccc(NC(=O)CSc2nncc3ccccc23)cc1	i	i	i	i	i	i
CCOC(=O)C1=C(C)N=c2sc(=Cc3cc(Cl)c(OCC(=O)O)c(Cl)c3)c(=O)n2C1c1cccc(OC)c1 (stereo not given)	i	21µM	i	26µM	?	16µM
COC(=O)C1=C(C)NC(=O)NC1c1cn(-c2ccccc2)nc1-c1ccc(OC)c(Cl)c1 (stereo not given)	i	nt	i	nt	21µM	?
CCNC(=S)N1CCCC(c2nc3ccc(C)cc3[nH]2)C1 (stereo not given)	i	i	i	i	?	i
COCCCNC(=O)c1cccc2c(-c3cccc(C(N)=O)c3)coc12	?	i	?	i	13µM	?
SMILES	KB-V1 MDR tox	HT1080 IDH1KD tx	KB-3-1 cytotox	HT1080-NT tox	TDP1 cell noCPT	DT40 TDP1 CPT
Cc1ccc(C(=O)c2sc3c(c2N)c(=O)[nH]c(=O)n3CCc2ccccc2)cc1	?	i	i	i	16µM	16µM
CCCCN(C)c1c(C)nc2ccc(C(=O)NCc3ccc4c(c3)OCO4)cn12	?	i	i	i	23µM	?
CCOC(=O)C1CCN(C(=O)c2cccc(S(=O)(=O)N3CCCc4ccccc43)c2)CC1	?	i	i	i	23µM	?
C#CCOc1nc(Nc2cccc([N+](=O)[O-])c2)nc(OCC#C)n1	i	?	i	?	21µM	?
COc1ccc(/C=N/n2c(-c3ccco3)nc3ccccc3c2=O)cc1	i	i	i	i	?	?
Cc1cc(C)cc(C(=O)N2CCN(c3ccccn3)CC2)c1	?	i	i	i	i	i
COc1cc(CN2CCN(Cc3ccc(C)cc3)C(CCO)C2)cc(OC)c1O (stereo not given)	i	i	i	i	?	21µM
Cc1ccccc1CS(=O)(=O)Cc1ccc(C(=O)NCc2cccnc2)o1	i	i	i	i	i	i
O=C(O)C(Cc1cc(I)c(O)c(I)c1)c1ccccc1 (stereo not given)	nt	nt	nt	nt	?	i
O=C(NC1CCCC1)C(c1cccnc1)N(C(=O)c1csnn1)C1CC1 (stereo not given)	i	i	i	i	i	i
Cc1ccccc1N=Nc1c(C)[nH]n(C(N)=S)c1=O	?	i	?	i	1.2µM	1.2µM
CCOc1ccc(-c2cc3c(=O)n(CC(=O)NCc4ccc(F)cc4)ccn3n2)cc1	i	nt	i	nt	i	i
COC(=O)c1c(C)oc2ccc(N(C(=O)c3ccncc3)S(=O)(=O)c3c(C)cc(C)cc3C)cc12	nt	nt	nt	nt	1.2µM	1.8µM
COc1ccc(-c2csc(NC(=O)COc3ccc(N(C)S(=O)(=O)c4ccc(C)cc4)cc3)n2)cc1	i	i	i	i	6.5µM	5.2µM
Cc1cc(C)cc(NC(=O)C2CCN(S(=O)(=O)c3c(C)noc3/C=C/c3ccco3)CC2)c1	nt	nt	nt	nt	15µM	23µM
O=C(CC(=O)N/N=C\c1ccccc1)NCCc1ccccc1	i	i	i	i	i	i
Cc1nnsc1C(=O)N1CCC(CO)(Cc2ccccc2Cl)CC1	i	i	i	i	?	?
Cc1ccc(NC(=O)c2ccc(S(=O)(=O)N3CCCC3)cc2)nc1	i	i	i	i	i	i
